Assay results taken from PubChem BioAssay AID2567 (National Center for Advancing Translational Sciences (NCATS), 2010).
Records with an inconclusive call do not appear. Activity calls are given as the source filed them. Calls come from the whole dose curve; as a rule, active = well fitted antagonist curve with a large enough effect in the main read-out, with a control signal flat; inconclusive = small, poorly fitted or top-dose-only effect; inactive = no such curve, though single readings can be large or run the other way.

Target: Neuropeptide S receptor (Homo sapiens) (UniProt Q6W5P4)
Sequence (Q6W5P4 whole entry, looked up): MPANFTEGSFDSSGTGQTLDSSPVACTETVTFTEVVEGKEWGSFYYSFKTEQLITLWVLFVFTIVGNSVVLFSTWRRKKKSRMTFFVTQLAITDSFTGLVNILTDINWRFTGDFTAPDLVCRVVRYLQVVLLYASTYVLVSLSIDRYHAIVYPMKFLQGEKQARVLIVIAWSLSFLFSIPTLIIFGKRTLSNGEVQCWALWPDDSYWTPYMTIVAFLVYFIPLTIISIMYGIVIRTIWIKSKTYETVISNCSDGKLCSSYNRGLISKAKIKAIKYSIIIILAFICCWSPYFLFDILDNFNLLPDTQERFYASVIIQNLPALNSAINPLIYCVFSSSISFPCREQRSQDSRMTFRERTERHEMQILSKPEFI
Assay: Confirmation Concentration-Response Assay for Antagonists of the Neuropeptide S Receptor: Calcium Signal Transduction, SAR for Probe
Details: CHO-NPSR cells, NPS-induced calcium fluorescence, FDSS; series mostly up to 19.3 µM
From the text: NIH Chemical Genomics Center [NCGC] NIH Molecular Libraries Probe Production centers Network [MLPCN] MLPCN Grant: X01-DA026210-01 Assay Submitter (PI): Heilig, Markus Alexander NCGC Assay Overview: Neuropeptide S receptor (NPSR), previously known as GPR154, is a recently de-orphanized G protein coupled receptor. Its endogenous ligand is the 20 amino acids peptide Neuropeptide S (NPS). […] NPS and its receptor are found in various tissues. Specifically they are highly expressed in brain areas that have been implicated in modulation of arousal, stress and anxiety. Central administration of NPS in mice produces an unusual profile of activity by inducing wakefulness and arousal, while at the same time suppressing anxiety. Therefore, NPSR may represent a novel drug target for the treatment of sleep and anxiety disorders. To identify NPSR antagonists, we developed a cell-based assay with transfected NPS receptor. NPS can stimulate the production of cAMP as well as release intracellular calcium in Chinese hamster ovary cells stably expressing NPS receptor. This change in intracellular calcium can be detected using a calcium indicator dye on a calcium imaging plate reader system (FDSS).
NCGC Assay Protocol Summary: A Chinese hamster ovary (CHO) cell line stably expressing the NPS receptor (CHO-NPSR) was obtained from Dr. Heilig lab at NIAAA and maintained in F-12 Kaighn's media (Invitrogen, Carlsbad, CA, 21127) supplemented with 10 % FBS, 100 units/ml penicillin, 100 ug/ml streptomycin and 250 ug/ml geneticin at 37C, 5% CO2 in a humidified atmosphere. Before the assay, aliquots of cells were frozen and stored at -135C. The assay was performed on a FDSS-7000 kinetic plate reader in 1536-well format. For both agonist (1-220s) and antagonist (221-400s) phases, the maximums of kinetic fluorescence responses were converted separately into text files using the instrument's software data export utility. Data for agonist response were normalized to the controls for basal activity (DMSO only) and 100% activation (NPS). […] AC50 values were determined from concentration-response data modeled with the standard Hill equation. NPS 1536-well FDSS assay protocol: (1) Frozen CHO-NPSR cells were thaw, washed once with fresh media and resuspended in F-12 Kaighn's media supplemented with 10 % FBS, 100 units/ml penicillin and 100 ug/ml streptomycin. Cells were plated at 3 ul/well (1200 cells) to black, clear-bottom, tissue-culture treated 1536-well plates, and then cultured at 37C, 5 % CO2 for 16 to 30 hours. (2) Add 3 ul of calcium dye (from High Performance PBX Calcium Assay Kit, BD Biosciences). The calcium dye was prepared according to the manufactory's instruction. (3) Incubation at 37C, 5 % CO2 for 60 to 120 min. (4) Load plates to FDSS-7000. The following steps were performed on FDSS-7000. (5) Record fluorescent background (Ex 480 nm, Em 520-560 nm) for 10 s. (6) Add 23 nl/well of compound in DMSO solution. The final titration for each compound was between 0.6 nM and 46 uM. Record agonist response for 210 s. (7) Add 2 ul of stimulation reagent (1X HBSS buffer, 0.1% BSA, 60 nM NPS). Record antagonist response for 140 s. Keywords: MLSMR, MLPCN, NIH Roadmap, qHTS, NCGC, NPS, Neuropeptide S Antagonists

Potency, inactive:
NC(=S)N/N=C/c1ncc(C(F)(F)F)cc1Cl
Cn1cc(P(=O)(c2ccccc2)c2ccccc2)c2ccccc21
Cc1c(C(O)(c2ccccc2)c2ccccc2)[n+]2ccccc2n1C
COc1cccc(C2c3c(ncn(-c4ccc(-c5ccccc5)cc4)c3=N)Oc3ccc4ccccc4c32)c1 (stereo not given)
COc1ccc(C2c3c(ncn(CCCc4ccccc4)c3=N)Oc3ccc4ccccc4c32)cc1OC (stereo not given)
COc1ccc(C2C3=C(N=CN(CCN4CCOCC4)C3N)Oc3ccccc32)cc1OC (stereo not given)
CCSc1nc2c(c(=O)n1Cc1ccccc1)SC(C)C2 (stereo not given)
CCCN1C(=O)/C(=C\C=C2/C=CN(CC)c3ccccc32)SC1=S
Cc1c(P(=S)(c2ccccc2)c2ccccc2)c2ccccc2n1CCc1ccccc1
O=C(NCc1ccc(F)cc1)n1cc(P(=S)(c2ccccc2)c2ccccc2)c2ccccc21
Cn1nc(-c2ccc(Cl)cc2)nc2c(=O)n(C)c(=O)nc1-2
CCC(C)n1c(=O)c(C(=O)Nc2ccccc2S(N)(=O)=O)c(O)c2ccccc21 (stereo not given)
Cc1nc2ccccn2c1P(=O)(c1ccccc1)c1ccccc1
Cc1nnc(NC(=O)c2cccc(S(=O)(=O)N3CCc4ccccc43)c2)s1
CN(C)c1nc(=Nc2cccc(Cl)c2)ss1
CN(C)C(=O)Oc1cccc([N+](C)(C)C)c1
CC(C)Cc1nc(N2CCN(C(=O)c3ccccc3)CC2)c(C#N)c2c1CCC2
OC(c1ccccc1)(c1ccccc1)c1cnc2ccccn12
C[n+]1cc(C(O)(c2ccccc2)c2ccccc2)n2ccccc21
NC(=O)OCC(COC(N)=O)c1ccccc1
COc1ccc(C2c3c(n(Cc4ccccc4)cnc3=N)Oc3ccc4ccccc4c32)cc1OC (stereo not given)
CCCCCN1C=CC=C/C1=C\C=C(C#N)C#N
Cc1c(P(=S)(c2ccccc2)c2ccccc2)c2ccccc2n1CCCc1ccccc1

Potency, active:
Cc1ccc(S(=O)(=O)Nc2cccc3ncccc23)s1 3.16 µM
COc1cccc(C2c3c(ncn(-c4ccc(Br)cc4)c3=N)Oc3ccc4ccccc4c32)c1 (stereo not given) 2.76 µM
C/C(=N\Nc1ncc(Cl)cc1Cl)c1ccccn1 2.51 µM
COc1cccc2sc(Nc3nc(-c4ccccn4)cs3)nc12 3.16 µM
COc1cccc(C2c3c(ncn(-c4ccccc4Br)c3=N)Oc3ccc4ccccc4c32)c1 (stereo not given) 5.52 µM
COc1cccc(N2CCN(c3ncnc4c3[nH]c3ccc(F)cc34)CC2C)c1 (stereo not given) 0.631 µM
COc1cccc(C2c3c(ncn(-c4ccccc4OC)c3=N)Oc3ccc4ccccc4c32)c1 (stereo not given) 1.1 µM
COc1cccc(C2c3c(ncn(-c4cccc(C#N)c4)c3=N)Oc3ccc4ccccc4c32)c1 (stereo not given) 4.38 µM
COc1cccc(C2c3c(ncn(-c4ccccc4Cl)c3=N)Oc3ccc4ccccc4c32)c1 (stereo not given) 5.52 µM
COc1ccc(C2c3c(n(CCCc4ccccc4)cnc3=N)Oc3ccc4ccccc4c32)cc1OC (stereo not given) 5.52 µM
CCOC(=O)c1ccc(-n2cnc3c(c2=N)C(c2cccc(OC)c2)c2c(ccc4ccccc24)O3)cc1 (stereo not given) 2.76 µM
COc1cccc(C2c3c(ncn(-c4ccc(NC(C)=O)cc4)c3=N)Oc3ccc4ccccc4c32)c1 (stereo not given) 5.52 µM
COc1cccc(C2c3c(ncn(-c4cccc(Br)c4)c3=N)Oc3ccc4ccccc4c32)c1 (stereo not given) 4.38 µM
O=C1OC(c2ccccc2)(c2ccccc2)N2CCN(C(=O)NCc3ccc(F)cc3)CC12 (stereo not given) 0.139 µM
COc1ccc(C2c3ccccc3Oc3ncn(CCN4CCOCC4)c(=N)c32)cc1OC (stereo not given) 0.694 µM
COc1cccc(C2c3c(ncn(-c4ccccc4C(C)(C)C)c3=N)Oc3ccc4ccccc4c32)c1 (stereo not given) 4.38 µM
COc1cccc(C2c3c(ncn(-c4ccc(C)cc4)c3=N)Oc3ccc4ccccc4c32)c1 (stereo not given) 3.48 µM
